Out of some 5,500 compounds screened, about 2,000 (36%) were called active. Inconclusive results (about 18%) are left out. Cut-off read from the data, not from the text of the source: active = normalized growth mostly below about 0.91 (no sharp cut-off); inconclusive = no clear call, values can overlap the other calls; inactive = mostly above about 0.92. The list shows a part of the results.
Assay: chemical genetic growth profiling, strain panel (AID 1159580);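 note: tested at 20 µM; growth read once vehicle control cultures reached saturation at 30 °C; 1 = growth at the plate median or of vehicle wells; lower values mean less growth of the strain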
Conditions: growth OD

Measured: normalized growth

COC(=O)C[C@H]1C(C)(C)[C@@H](O)[C@@H]2CC3=C4CC(O)O[C@@H](c5ccoc5)[C@]4(C)CCC3[C@@]1(C)C2=O (some centres not stated)
inactive: S. cerevisiae deletion strains, locus YJL187C, strain SWE1, active compounds read low 1.03 | S. cerevisiae deletion strains, locus YJR066W, strain TOR1, active compounds read low 0.962 | S. cerevisiae deletion strains, locus YJR075W, strain HOC1, active compounds read low 0.99 | S. cerevisiae deletion strains, locus YKL009W, strain mrt4, active compounds read low 0.985 | S. cerevisiae deletion strains, locus YKL068W, active compounds read low 0.98 | S. cerevisiae deletion strains, locus YKL085W, strain MDH1 (second series), active compounds read low 0.99 | S. cerevisiae deletion strains, locus YKL085W, strain MDH1, active compounds read low 0.99 | S. cerevisiae deletion strains, locus YKL160W, strain elf1, active compounds read low 0.998 | S. cerevisiae deletion strains, locus YKL190W, strain CNB1, active compounds read low 1 | S. cerevisiae deletion strains, locus YKR001C, strain vps1, active compounds read low 0.98 | S. cerevisiae deletion strains, locus YKR026C, strain gcn3, active compounds read low 1.02 | S. cerevisiae deletion strains, locus YKR091W, strain srl3, active compounds read low 1.01 | S. cerevisiae deletion strains, locus YLL001W, strain dnm1, active compounds read low 0.994 | S. cerevisiae deletion strains, locus YLL026W, active compounds read low 1.02 | S. cerevisiae deletion strains, locus YLL041C, strain sdh2, active compounds read low 1.02 | S. cerevisiae deletion strains, locus YLR027C, strain aat2, active compounds read low 1.04 | S. cerevisiae deletion strains, locus YLR039C, strain RIC1, active compounds read low 0.981 | S. cerevisiae deletion strains, locus YLR058C, strain SHM2, active compounds read low 1 | S. cerevisiae deletion strains, locus YLR102C, strain apc9, active compounds read low 0.99 | S. cerevisiae deletion strains, locus YLR113W, strain HOG1, active compounds read low 0.971 | S. cerevisiae deletion strains, locus YLR221C, strain rsa3, active compounds read low 1.06 | S. cerevisiae deletion strains, locus YLR258W, strain gsy2, active compounds read low 0.99 | S. cerevisiae deletion strains, locus YLR262C, strain YPT6 (second series), active compounds read low 1.01 | S. cerevisiae deletion strains, locus YLR268W, strain sec22, active compounds read low 1.02 | S. cerevisiae deletion strains, locus YLR320W, strain mms22, active compounds read low 1.06 | S. cerevisiae deletion strains, locus YLR342W, strain FKS1, active compounds read low 1.02 | S. cerevisiae deletion strains, locus YLR357W, strain rsc2, active compounds read low 1.04 | S. cerevisiae deletion strains, locus YLR370C, strain arc18, active compounds read low 1 | S. cerevisiae deletion strains, locus YLR371W, strain rom2, active compounds read low 0.96 | S. cerevisiae deletion strains, locus YLR384C, strain iki3, active compounds read low 0.999 | S. cerevisiae deletion strains, locus YLR418C, strain cdc73, active compounds read low 0.946 | S. cerevisiae deletion strains, locus YML016C, strain PPZ1, active compounds read low 1.01 | S. cerevisiae deletion strains, locus YML032C, strain rad52, active compounds read low 0.983 | S. cerevisiae deletion strains, locus YML120C, strain ndi1, active compounds read low 0.995 | S. cerevisiae deletion strains, locus YML124C, strain tub3, active compounds read low 0.981 | S. cerevisiae deletion strains, locus YMR058W, strain fet3, active compounds read low 1.04 | S. cerevisiae deletion strains, locus YMR078C, strain ctf18, active compounds read low 0.957 | S. cerevisiae deletion strains, locus YMR125W, strain sto1, active compounds read low 1.02 | S. cerevisiae deletion strains, locus YMR129W, active compounds read low 1.02 | S. cerevisiae deletion strains, locus YMR205C, strain PFK2, active compounds read low 1.03 | S. cerevisiae deletion strains, locus YMR223W, strain ubp8, active compounds read low 0.988 | S. cerevisiae deletion strains, locus YMR231W, strain pep5, active compounds read low 1.02 | S. cerevisiae deletion strains, locus YMR263W, strain SAP30, active compounds read low 0.983 | S. cerevisiae deletion strains, locus YMR307W, strain GAS1, active compounds read low 1.09 | S. cerevisiae deletion strains, locus YNL067W, strain RPL9B, active compounds read low 0.967 | S. cerevisiae deletion strains, locus YNL071W, strain lat1, active compounds read low 1 | S. cerevisiae deletion strains, locus YNL153C, strain GIM3, active compounds read low 0.978 | S. cerevisiae deletion strains, locus YNL183C, strain NPR1, active compounds read low 0.987 | S. cerevisiae deletion strains, locus YNL209W, strain ssb2, active compounds read low 1 | S. cerevisiae deletion strains, locus YNL233W, strain BNI4, active compounds read low 1.02 | S. cerevisiae deletion strains, locus YNL248C, strain rpa49, active compounds read low 1.05 | S. cerevisiae deletion strains, locus YNL250W, strain rad50, active compounds read low 0.944 | S. cerevisiae deletion strains, locus YNL271C, strain bni1, active compounds read low 0.981 | S. cerevisiae deletion strains, locus YNL298W, strain CLA4, active compounds read low 0.981 | S. cerevisiae deletion strains, locus YNL307C, strain MCK1, active compounds read low 0.994 | S. cerevisiae deletion strains, locus YNL322C, strain KRE1 (second series), active compounds read low 1.04 | S. cerevisiae deletion strains, locus YNR049C, strain mso1, active compounds read low 1.01 | S. cerevisiae deletion strains, locus YNR052C, strain pop2, active compounds read low 0.975 | S. cerevisiae deletion strains, locus YOL006C, strain TOP1, active compounds read low 1.12 | S. cerevisiae deletion strains, locus YOL012C, strain htz1 0.701 | S. cerevisiae deletion strains, locus YOL147C, strain pex11, active compounds read low 0.985 | S. cerevisiae deletion strains, locus YOR001W, strain rrp6, active compounds read low 1.06 | S. cerevisiae deletion strains, locus YOR061W, strain CKA2, active compounds read low 1 | S. cerevisiae deletion strains, locus YOR069W, strain VPS5, active compounds read low 1.01 | S. cerevisiae deletion strains, locus YOR070C, strain gyp1, active compounds read low 1.02 | S. cerevisiae deletion strains, locus YOR080W, strain dia2, active compounds read low 1.03 | S. cerevisiae deletion strains, locus YOR083W, strain WHI5, active compounds read low 0.988 | S. cerevisiae deletion strains, locus YOR106W, strain vam3, active compounds read low 0.954 | S. cerevisiae deletion strains, locus YOR136W, strain idh2, active compounds read low 0.999 | S. cerevisiae deletion strains, locus YOR144C, strain elg1, active compounds read low 0.99 | S. cerevisiae deletion strains, locus YOR184W, strain ser1, active compounds read low 1.03 | S. cerevisiae deletion strains, locus YOR231W, strain MKK1, active compounds read low 0.983 | S. cerevisiae deletion strains, locus YOR265W, strain rbl2, active compounds read low 1 | S. cerevisiae deletion strains, locus YOR270C, strain vph1, active compounds read low 1.05 | S. cerevisiae deletion strains, locus YOR290C, strain snf2, active compounds read low 0.953 | S. cerevisiae deletion strains, locus YOR316C, strain cot1, active compounds read low 0.985 | S. cerevisiae deletion strains, locus YPL051W, strain arl3, active compounds read low 1.04 | S. cerevisiae deletion strains, locus YPL078C, strain atp4, active compounds read low 0.976 | S. cerevisiae deletion strains, locus YPL106C, strain sse1, active compounds read low 1.04 | S. cerevisiae deletion strains, locus YPL240C, strain hsp82, active compounds read low 1.01 | S. cerevisiae deletion strains, locus YPL256C, strain CLN2, active compounds read low 1.01 | S. cerevisiae deletion strains, locus YPR119W, strain clb2, active compounds read low 0.977 | S. cerevisiae deletion strains, locus YPR141C, strain kar3, active compounds read low 0.977 | S. cerevisiae deletion strains, locus YPR163C, strain tif3, active compounds read low 0.989 | S. cerevisiae deletion strains, locus YPR167C, strain met16, active compounds read low 0.971 | S. cerevisiae deletion strains, strain wtn01, active compounds read low 1 | S. cerevisiae strains, strain wild type, active compounds read low 1.03

Source: PubChem BioAssay AID1159580 (chemical genetic matrix, 2015)
